Each structure is given as a SMILES string. About 2,100 (0.53%) of roughly 400,000 compounds were called active. Another 14% or so got no clear call; they are omitted. How the calls were made is not given here. The sample as a whole holds a higher share of actives than the screen did.

Ataxin-2 (Homo sapiens), sequence (Q99700 whole entry): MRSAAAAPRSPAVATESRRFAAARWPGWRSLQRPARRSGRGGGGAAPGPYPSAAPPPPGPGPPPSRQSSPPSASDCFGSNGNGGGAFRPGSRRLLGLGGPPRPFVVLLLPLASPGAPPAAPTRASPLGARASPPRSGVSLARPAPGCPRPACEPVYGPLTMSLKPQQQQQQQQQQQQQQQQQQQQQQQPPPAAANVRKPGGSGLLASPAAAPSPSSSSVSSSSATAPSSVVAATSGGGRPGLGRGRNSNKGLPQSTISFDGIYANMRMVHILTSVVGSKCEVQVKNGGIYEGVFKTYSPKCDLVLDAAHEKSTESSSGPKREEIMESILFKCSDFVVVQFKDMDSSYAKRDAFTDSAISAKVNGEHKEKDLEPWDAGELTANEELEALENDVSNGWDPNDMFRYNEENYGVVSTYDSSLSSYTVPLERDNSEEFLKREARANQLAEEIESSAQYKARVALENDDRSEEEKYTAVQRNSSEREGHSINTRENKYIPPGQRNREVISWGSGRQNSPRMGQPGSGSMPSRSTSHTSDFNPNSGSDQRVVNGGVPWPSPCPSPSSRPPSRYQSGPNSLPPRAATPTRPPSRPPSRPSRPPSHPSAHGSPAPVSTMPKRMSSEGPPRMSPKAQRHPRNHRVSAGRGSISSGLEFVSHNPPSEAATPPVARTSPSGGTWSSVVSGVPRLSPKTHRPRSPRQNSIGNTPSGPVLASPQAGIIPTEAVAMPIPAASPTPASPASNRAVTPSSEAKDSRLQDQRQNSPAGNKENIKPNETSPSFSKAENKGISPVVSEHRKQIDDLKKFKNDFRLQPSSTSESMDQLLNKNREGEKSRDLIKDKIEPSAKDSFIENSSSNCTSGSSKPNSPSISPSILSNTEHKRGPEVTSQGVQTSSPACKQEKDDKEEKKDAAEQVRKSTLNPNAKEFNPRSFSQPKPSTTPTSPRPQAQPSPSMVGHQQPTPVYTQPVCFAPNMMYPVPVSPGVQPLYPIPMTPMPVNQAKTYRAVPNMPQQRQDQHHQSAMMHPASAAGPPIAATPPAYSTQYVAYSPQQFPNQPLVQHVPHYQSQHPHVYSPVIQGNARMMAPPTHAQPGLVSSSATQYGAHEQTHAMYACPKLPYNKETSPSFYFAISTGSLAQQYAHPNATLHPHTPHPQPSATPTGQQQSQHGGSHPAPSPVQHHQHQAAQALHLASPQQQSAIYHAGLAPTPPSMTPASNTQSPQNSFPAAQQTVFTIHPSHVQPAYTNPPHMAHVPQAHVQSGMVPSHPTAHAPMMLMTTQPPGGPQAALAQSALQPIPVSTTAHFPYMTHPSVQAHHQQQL

The assay has as its target Ataxin-2 (Homo sapiens) (UniProt Q99700). The experiment in a line: qHTS for Inhibitors of ATXN expression. It is filed as functional. In general terms: Quantitative high-throughput screening tests each substance at several concentrations.
For the compound `CC/N=C1/S/C(=C/c2ccc(-c3ccc(F)cc3)o2)C(=O)N1CC`, the Potency result was “inactive”.

Regarding `CCOC(=O)c1c(NC(=O)COc2ccccc2OCC)sc2c1CC(C)(C)NC2(C)C`, the Potency is 39.8 µM (active).

Take `Cc1cc(Nc2cccc(Cl)c2)nc2ccc(NC(=O)COc3ccc(Cl)cc3)cc12`: the Potency entry is “inactive”.

For the compound `Cc1nc(N)c(Br)c(C)c1Br`, the Potency entry was “inactive”.

Regarding `Nc1ncn([C@H]2O[C@@H](CO)[C@@H](O)[C@@H]2O)c(=O)n1`, the Potency was 5.01 µM (active).

Consider `CCc1cc2cc(C)ccc2nc1SCC(=O)NC1CCCC1`, for which the Potency result is “inactive”.

With `COc1ccc(OC)c(C(=O)/C=C/c2cccnc2)c1`, the Potency is 39.8 µM (active).

Regarding `Clc1ccc(SCc2csc(N3CCOCC3)n2)cc1`, the Potency result is “inactive”.

Take `O=S(=O)(c1ccccc1)N(CC(F)(F)F)c1ccc(C(O)(C(F)(F)F)C(F)(F)F)cc1`: the Potency was 22.4 µM (active).

Regarding `CCN(C(=O)COC(=O)/C=C/c1ccc2c(c1)OCO2)c1c(N)n(Cc2ccccc2)c(=O)[nH]c1=O`, the Potency result was “inactive”.

For the compound `CC1C2=C(O)CC(C)(C)CC2=NC2=C1C(=O)CC(C)(C)C2` (stereo not drawn), the Potency entry is “inactive”.

With `CC(C)c1cc(N2CCOCC2)n2ncc(-c3ccccc3)c2n1`, the Potency entry is “inactive”.

In the case of `Cc1nnc(N/N=C/c2ccc(-c3ccc(Br)cc3)o2)n1N`, the Potency result is “inactive”.

`Nc1ccc2[nH]c(-c3ccc(Cl)cc3)nc2c1`: the Potency is 31.6 µM (active).

As to `O=c1cc(CN2CCOCC2)c2cc(Cl)c(O)cc2o1`, the Potency entry is “inactive”.

Turning to `N#CC1=CN(Cc2ccccc2)C=C(/C=N/Nc2ccccc2)C1`, the Potency result was “inactive”.

`COc1cc(CN2CCCC(CO)(Cc3cccc(Cl)c3)C2)cc(OC)c1O` (stereo not drawn): the Potency entry is “inactive”.

Regarding `Nc1c(C(=O)Nc2ccccc2F)sc2nc(Cc3ccccc3)cc(C(F)(F)F)c12`, the Potency entry is “inactive”.

Regarding `COc1cc(C2Nc3ccc4ccccc4c3C3=C2C(=O)CC(C)(C)C3)ccc1OCC(=O)O` (stereo not drawn), the Potency entry was “inactive”.

Consider `O=S(=O)(Nc1ccc(-c2cn3cccnc3n2)cc1)c1ccccc1`, for which the Potency entry is “inactive”.

With `N=C(N)Nc1nc(-c2ccccc2)c2ccccc2n1`, the Potency was 1.41 µM (active).

With `COc1ccc(CNc2cc(C)nc3ccc(OC)cc23)cc1`, the Potency entry is “inactive”.

Turning to `O=C(Cc1ccccc1F)Nc1ccccc1-c1ccccc1`, the Potency entry is “inactive”.

For `Cc1ccc(F)c([C@H]2[C@H]3C=CC[C@@H](C)[C@@H]3C(=O)N2Cc2ccccc2)c1`, the Potency is 39.8 µM (active).

Regarding `O=C1C=C(Nc2cccnc2)c2ccccc2C1=O`, the Potency is 39.8 µM (active).

In the case of `CCCc1c(-c2ccc(Cl)cc2)ncn1Cc1ccccc1OC`, the Potency is 44.7 µM (active).

Take `Cc1ccccc1CN1CCN(C(=O)c2ccc(S(=O)(=O)NCc3ccco3)cc2)CC1`: the Potency entry is “inactive”.

As to `CC1(C)C([N+](=O)[O-])C(c2ccc(F)cc2)NC(c2ccc(F)cc2)C1[N+](=O)[O-]` (stereo not drawn), the Potency entry was “inactive”.

Take `OCCCNCc1ccc(-c2ccccc2)cc1`: the Potency result was “inactive”.

For the compound `Cc1ccc(S(=O)(=O)NC(C(=O)Oc2cc3oc(=O)cc(C)c3cc2Cl)C(C)C)cc1` (stereo not drawn), the Potency result was “inactive”.

As to `O=C1c2cccc3c([N+](=O)[O-])ccc(c23)C(=O)N1c1ccccn1`, the Potency entry was “inactive”.

For the compound `O=S(=O)(NNc1ncc(C(F)(F)F)cc1Cl)c1ccc(F)cc1F`, the Potency entry is “inactive”.

With `CN(CC(=O)Nc1ccccc1Sc1ccccc1)C1CCCCC1`, the Potency result is “inactive”.

For `Nc1cc(-c2ccccc2)nn1Cc1ccccc1`, the Potency result was “inactive”.

Consider `Cc1cc(NC(=O)CCN2CCC(C)CC2)ccc1Br`, for which the Potency entry is “inactive”.

As for `CCc1ccc(S(=O)(=O)ON2C(=O)c3ccccc3C2=O)cc1`, the Potency is 23.8 µM (active).

Regarding `CCOc1ccc2nc(N3CCOCC3)nc(C)c2c1`, the Potency result was “inactive”.

In the case of `CC(C)n1c(=N)c(C(=O)NCc2cccnc2)cc2c(=O)n3ccccc3nc21`, the Potency entry was “inactive”.

Turning to `N=c1c(S(=O)(=O)c2ccc(Cl)cc2)cc2c(=O)n3ccccc3nc2n1Cc1ccco1`, the Potency entry was “inactive”.

As for `Cc1ccc2c(c1)C(c1ccccc1)N(C(=O)COc1ccc(Cl)cc1Cl)CC(=O)N2` (stereo not drawn), the Potency was 28.2 µM (active).

For the compound `COCC(C)n1c(SCc2ccc(C(=O)OC)cc2)nc2ccccc2c1=O` (stereo not drawn), the Potency result is “inactive”.

Take `O=C(NNC(=O)c1cc(-c2cccnc2)nc2ccccc12)Nc1ccc(Cl)cc1`: the Potency result was “inactive”.

On to `CN(C(=O)COC(=O)c1cccnc1O)C1CCCCC1`, for which the Potency result was “inactive”.

Turning to `Cn1nnnc1SCCCNCc1cc(Br)ccc1OCc1ccccc1F`, the Potency was 25.1 µM (active).

`CCc1c(C)c(C#N)c2nc3ccccc3n2c1S`: the Potency result is “inactive”.

As to `O=C(COc1ccc(Cl)cc1)NNC(=O)CSc1nncs1`, the Potency result is “inactive”.

For the compound `O=C(/C=C/c1ccc(S(=O)(=O)N2CCOCC2)cc1)NCCCn1ccnc1`, the Potency result was “inactive”.

For the compound `Oc1c(Cl)cc(Cl)cc1/C=N\c1cc(C(F)(F)F)ccc1N1CCc2ccccc2C1`, the Potency result is “inactive”.

`CNC(=S)N/N=C(\C)c1ccc2c(c1)OCO2`: the Potency was 44.7 µM (active).

`CCn1nc(NC(=O)Cc2ccc(OC)cc2)c2cc3cccc(C)c3nc21`: the Potency result was “inactive”.

For `O=C(O)/C=C\C(=O)Nc1ccc(OC(F)F)cc1`, the Potency result was “inactive”.

With `CCOC(=O)C1=CN(CC2CCCO2)C=C(C(=O)OCC)C1c1ccccc1C(F)(F)F` (stereo not drawn), the Potency entry was “inactive”.

As for `CCCCC[C@H](C)N1C[C@H](COCc2ccccc2)Oc2cc(N3CCC[C@H]3CO)ccc2S1(=O)=O`, the Potency was 28.2 µM (active).

For `O=C(Cc1ccccc1)N/N=C/c1cc(Br)cc(Cl)c1O`, the Potency result is “inactive”.

For the compound `CCC(C)n1c(=N)c(C(=O)NC2CCCCC2)cc2c(=O)n3cc(C)ccc3nc21` (stereo not drawn), the Potency entry was “inactive”.

In the case of `Nc1cccc2nc3ccccc3cc12`, the Potency entry is “inactive”.

As for `COc1ccc(-c2c/c(=N\c3nc(-c4ccccc4)c(C)s3)c3ccccc3o2)cc1O`, the Potency was 31.6 µM (active).

For `Cn1c2ccccc2c2nnc(NN)nc21`, the Potency entry was “inactive”.

Regarding `CCCN(CCC)C(=O)CSc1c2c(nc3ccc(Cl)cc13)CCCC2`, the Potency was 39.8 µM (active).

Regarding `COc1ccccc1C(=O)Nc1c(C(=O)N(C)Cc2ccccc2)sc2nc(C)c(Cl)c(C)c12`, the Potency was 11.2 µM (active).

`Cc1ccc2cccc(NS(=O)(=O)c3ccccc3)c2n1`: the Potency result is “inactive”.

On to `COc1cccc(C(=O)Oc2c(Sc3ccc(C)cc3)c(C)nn2C(C)(C)C)c1OC`, for which the Potency is 20 µM (active).

For `CCOC(=O)N1CCN(C(=O)CSc2nc(O)c3cnn(-c4ccc(C)cc4)c3n2)CC1`, the Potency result was “inactive”.

These data come from ChEMBL document CHEMBL1201862, “PubChem BioAssay data set” (2004).
